Mito fusion act: mitochondrial division inhibition or fusion activation. S. cerevisiae fusion-defective mutant growth rescue, CellTiterGlo 48 h. Potency, µM (series often up to 46.1 µM), for inactives: at the top dose growth rescue (activation), hits mostly activators. 320,000 tested, 0.23% active. AID 485298; note: % of control where 0% means no effect; nearly all actives have a fitted effect of over 45% in size
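Compounds are tested for their ability to restore growth of mitochondrial fusion-defective yeast strains at non-permissive 37C in YPEG medium over 48 hours. Viability is quantified by luciferase luminescence.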
A549 viability: counter-screen for Nrf2 inhibitors: cytotoxicity in A549 cells. A549 ARE-Fluc cells, CellTiter-Fluor viability, 18-24 h. Potency, µM (highest dose often 46 µM), for inactives: at the highest dose activity change, negative = cytotoxicity, most hits filed as inhibitors. 390,000 tested, 0.16% active. AID 504648; note: % is set by controls: 0 for no effect and ±100 for the full control effect
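Cytotoxicity counterscreen: CellTiter-Fluor fluorescence was measured in A549 ARE_Fluc cells after 18-24 h of compound exposure in a concentration series. The subsequent BugLite luminescent read reports ARE-luciferase activity.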
TrxR1 substrate: substrates of rat thioredoxin reductase 1; 390,000 tested, 0.01% active; Potency, µM (doses to about 114 µM), for inactives: top-dose activity change, negative = substrate turnover; purified TrxR1 substrate turnover, NADPH consumption readout; note: % is set by controls: 0 for no effect and ±100 for the full control effect; nearly all actives have a fitted effect of over 50% in size
Target sequence (O89049 whole entry, looked up): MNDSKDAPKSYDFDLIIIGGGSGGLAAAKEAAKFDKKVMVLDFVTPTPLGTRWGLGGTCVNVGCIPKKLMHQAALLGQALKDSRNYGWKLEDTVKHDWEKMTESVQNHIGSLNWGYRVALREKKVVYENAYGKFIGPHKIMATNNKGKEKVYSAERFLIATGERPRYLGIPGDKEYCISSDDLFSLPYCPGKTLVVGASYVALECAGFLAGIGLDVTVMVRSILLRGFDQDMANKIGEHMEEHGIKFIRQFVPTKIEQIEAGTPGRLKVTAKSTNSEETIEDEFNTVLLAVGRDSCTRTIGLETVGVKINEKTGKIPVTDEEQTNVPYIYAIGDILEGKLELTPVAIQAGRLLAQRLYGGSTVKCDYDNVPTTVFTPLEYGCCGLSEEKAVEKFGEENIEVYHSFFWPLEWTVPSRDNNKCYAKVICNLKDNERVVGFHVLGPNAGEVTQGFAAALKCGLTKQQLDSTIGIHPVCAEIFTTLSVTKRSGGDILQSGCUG
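Rat TrxR1, dispensed at 90 nM, was prereduced with 400 uM NADPH (final) for 5 min at ~22 deg C, then incubated with compound 15 min before 400 uM selenite. A first-read NADPH fluorescence drop versus no-compound background flagged substrates.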
Nrf2 block: Nrf2 pathway inhibition; 360,000 tested, 2.1% active; A549 ARE-Fluc reporter, luciferase luminescence, 18-24 h; Potency, µM (highest dose often 46 µM), without a hit: at the highest dose activity change, negative = inhibition, hits mostly inhibitors; note: % is set by controls: 0 for no effect and ±100 for the full control effect; nearly all actives have a fitted effect of over 60% in size
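Concentration-response testing used A549 ARE_Fluc cells at 5000 cells/well. Following an 18-24 h compound incubation, viability was read by fluorescence (Ex 405/Em 525) and luciferase output by luminescence.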
mIDH1 inhibitor: blocks human mutant IDH1 R132H enzyme; O75874; IDH1-R132H enzyme, NADPH consumption, diaphorase/resazurin fluorescence; Potency, µM (highest dose often 76.6 µM), inactives show at the highest dose activity change, negative = inhibition, usual class: inhibitors; 390,000 tested, 0.093% active; note: % is set by controls: 0 for no effect and ±100 for the full control effect; nearly all actives have a fitted effect of over 65% in size
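IDH1-R132H (0.5 ug/mL) preincubated 30 min with compound, then NADPH (0.016 mM) and alpha-KG (2 mM) added; 80 min at RT, pH 7.5. Remaining NADPH coupled via diaphorase/resazurin to fluorescence (540/590 nm); concentration-response curves normalized to no-enzyme control.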
rTrxR1 inhibitor: rat TrxR1 inhibition | O89049 | recombinant rTrxR1, NADPH fluorescence consumption, selenite substrate | Potency, µM (top dose mostly 114 µM), for inactives: at the top dose activity change, negative = inhibition, usual class: inhibitors | 390,000 tested, 1% active; note: % is set by controls: 0 for no effect and ±100 for the full control effect; nearly all actives have a fitted effect of over 65% in size
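Rat TrxR1 (90 nM in the dispensed reagent) was pre-reduced with 400 uM NADPH for 5 min at room temperature, then incubated with compound for 15 min. After 400 uM selenite was added, NADPH fluorescence (Ex 340/Em 450 nm) was followed for 8 min.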
Starred values were filed as active, the others as inactive; [ ] = remark or other dose. Most compounds without a hit are left out; they make up all but 3.1% or so of the library. Calls come from the whole dose curve; as a rule, active = well fitted curve in the direction sought with a large enough effect; inconclusive = small, poorly fitted or top-dose-only effect, or another doubt; inactive = no such curve, though single readings can be large; an effect the other way counts as inactive or inconclusive. Potency is the fitted concentration of half-maximal effect.

CC1CCN(C(=O)c2ccc(-c3ccccc3Cl)o2)CC1 was read as Mito fusion act 16µM*, A549 viability 3%, TrxR1 substrate 2%[57.1 µM], Nrf2 block inconclusive, mIDH1 inhibitor -10% and rTrxR1 inhibitor -22%[57.1 µM].
For Clc1cccc(Cl)c1CO/N=C/c1c(-c2ccccc2)nc2n1CCS2 the results were Mito fusion act 0%, A549 viability -24%, TrxR1 substrate 38%, Nrf2 block 18µM*, mIDH1 inhibitor 1% and rTrxR1 inhibitor 46%.
Cc1cc2c3c(c1)C(C)(c1ccccc1)CC(C)(C)N3C(=O)C21C(C#N)=C(N)OC2=C1C(=O)CC(C)(C)C2 (stereo not drawn) was read as Mito fusion act 4%, A549 viability -17%, TrxR1 substrate -14%, Nrf2 block -81%, mIDH1 inhibitor 6% and rTrxR1 inhibitor -7%.
For COc1ccc2c(c1)C1=NN(/C(C)=C/C(C)=O)C(c3ccc(F)cc3)C1CC2 (stereo not drawn) the results were Mito fusion act 9%, A549 viability -5%, TrxR1 substrate -9%, Nrf2 block 6%, mIDH1 inhibitor 7% and rTrxR1 inhibitor -12%.
Screening Cc1cccc2c(/C=C/c3ccc(N(C)C)cc3)ccnc12 returned TrxR1 substrate 1% and rTrxR1 inhibitor 22%.
Screening COc1ccc(OC)c(-c2c3cc(O)c(=O)cc-3oc3cc(O)c(O)cc23)c1 returned Mito fusion act -15%, A549 viability 21µM*, TrxR1 substrate -7%[57.1 µM], Nrf2 block -54%, mIDH1 inhibitor 40µM* and rTrxR1 inhibitor -3%[57.1 µM].
Screening CCn1c(-c2ccc(S(=O)(=O)N3CCOCC3)cc2)csc1=Nc1ccc(C)c(Cl)c1 returned Mito fusion act -3%, A549 viability 3%, TrxR1 substrate -2%, Nrf2 block inconclusive, mIDH1 inhibitor 3% and rTrxR1 inhibitor 0%.
For Cc1cc(NC(=O)CCCSc2nc(-c3ccco3)cc(C(F)(F)F)n2)n(-c2ccccc2)n1 the results were Mito fusion act 9%, A549 viability -17%, TrxR1 substrate 9%[57.1 µM], Nrf2 block 26µM*, mIDH1 inhibitor 3% and rTrxR1 inhibitor 10%[57.1 µM].
Screening CC1=C(C(=O)OCc2ccccc2)C(/C=C/c2ccccc2)NC(=S)N1 (stereo not drawn) returned Mito fusion act 16µM*, A549 viability 0%, TrxR1 substrate -16%, Nrf2 block inconclusive, mIDH1 inhibitor 1% and rTrxR1 inhibitor 13%[0.0914 µM].
Screening Cc1csc2c(N3CCN(C(=S)Nc4ccc(F)cc4F)CC3)ncnc12 returned Mito fusion act 0%, A549 viability -5%, TrxR1 substrate 5%[57.1 µM], Nrf2 block 18µM*, mIDH1 inhibitor 2% and rTrxR1 inhibitor 6%.
CNC(=O)c1ccsc1NC(=O)c1ccc(S(=O)(=O)N2CCCc3ccccc32)cc1 was read as Mito fusion act 18%, A549 viability -10%, TrxR1 substrate 8%, Nrf2 block 18µM*, mIDH1 inhibitor 5% and rTrxR1 inhibitor 20%.
`O=S(=O)(O)c1ccc2c(N=Nc3ccc(S(=O)(=O)O)c4ccccc34)c(O)c(S(=O)(=O)O)cc2c1` gave TrxR1 substrate 34% and rTrxR1 inhibitor 71µM*.
Cc1nn(-c2ccccc2)c(C)c1C(=O)OCC(=O)NCc1ccco1 was read as Mito fusion act 5%, A549 viability 9%, TrxR1 substrate 4%, Nrf2 block 6%, mIDH1 inhibitor 5% and rTrxR1 inhibitor 56µM*.
For Cc1nnc(NC(=O)C2CCN(S(=O)(=O)c3cc([N+](=O)[O-])ccc3Cl)CC2)o1 the results were Mito fusion act 1%, A549 viability 1%, TrxR1 substrate 2%, Nrf2 block -5%, mIDH1 inhibitor -9% and rTrxR1 inhibitor inconclusive.
Screening CCc1cccc(C)c1NC(=O)CSc1nc2c(c(=O)[nH]1)CCC2 returned A549 viability 11%, TrxR1 substrate -8%, Nrf2 block inconclusive and rTrxR1 inhibitor 2%.
`O=C(NCc1ccc(F)cc1)c1cnc(N2CCOCC2)c2ccccc12` gave A549 viability 10%, TrxR1 substrate 5%[57.1 µM], mIDH1 inhibitor 9% and rTrxR1 inhibitor 14%[57.1 µM].
N=c1c2c(ccn1CCCc1ccccc1)Oc1ccc3ccccc3c1C2c1ccccc1 (stereo not drawn) was read as A549 viability 15µM* and Nrf2 block 15µM*.
`Cc1cc(C(=O)c2ccccc2)cc(C)c1O` gave A549 viability 1%, TrxR1 substrate 8%[57.1 µM], Nrf2 block 16%, mIDH1 inhibitor 3% and rTrxR1 inhibitor 3%[57.1 µM].
`CC(/C=C\c1ccccc1)=C/C(=O)O` gave Mito fusion act 4%, A549 viability -5%, TrxR1 substrate 5%[57.1 µM], Nrf2 block 11%, mIDH1 inhibitor 2% and rTrxR1 inhibitor 3%[57.1 µM].
For Cc1ccc(N(C)S(=O)(=O)c2nnc(NC(=O)C3CCCCC3)s2)cc1 the results were A549 viability 2%, TrxR1 substrate 8%, Nrf2 block inconclusive, mIDH1 inhibitor -1% and rTrxR1 inhibitor 17%.
c1ccc(CNc2ncnc3nc(N4CCOCC4)[nH]c23)cc1 was read as A549 viability 9%, TrxR1 substrate -1%, Nrf2 block 19% and rTrxR1 inhibitor 15%.
Screening O=C(CSCc1ccc(F)cc1)N1CCc2c([nH]c3ccccc23)C1c1ccccc1 (stereo not drawn) returned A549 viability -11%, TrxR1 substrate 3%[57.1 µM], mIDH1 inhibitor -13% and rTrxR1 inhibitor 23%[57.1 µM].
Screening CCOC(=O)CNC(=O)c1ccc(-c2nn(C)c(=O)c3ccccc23)cc1 returned A549 viability -2%, TrxR1 substrate 0%, Nrf2 block -14%, mIDH1 inhibitor -8% and rTrxR1 inhibitor 13%.
CCCNS(=O)(=O)c1ccc(CCC(=O)Nc2cc(Cl)ccc2Oc2ccccc2)cc1 was read as Mito fusion act 27%, A549 viability inconclusive, TrxR1 substrate -5%, Nrf2 block 16µM*, mIDH1 inhibitor 6% and rTrxR1 inhibitor 3%.
For COc1cccc(C2c3c(ncn(-c4cccc(OC)c4)c3=N)Oc3ccc4ccccc4c32)c1 (stereo not drawn) the results were A549 viability -12% and Nrf2 block -2%.
Screening CCn1cc2c(n1)-c1c(oc(C(=O)Nc3cccc(C(F)(F)F)c3)c1C)CC2 returned A549 viability -2%, TrxR1 substrate -4%, Nrf2 block 11%, mIDH1 inhibitor -15% and rTrxR1 inhibitor 29%.

Screening data from PubChem.
